Our source for the inhibition values is PubChem BioAssay AID652141 (The Scripps Research Institute Molecular Screening Center, 2013).

Hit rate of the full screen: of about 5,600 compounds, about 4,500 (80%) were called active. Cut-off read from the data, not from the text of the source: active = inhibition above about 10%; inactive = the rest. So high a share suggests a set chosen from earlier hits. Not all results are given here.

This test is described as follows: GDH-TPI coupling enzyme inhibitors, artefact control for M. tuberculosis FBA inhibitor project, biochemical, fluorescence, high throughput (AID 652141). The conditions noted are these: GDH-TPI coupled enzyme counterscreen, at 1 µM, hits give high values. (In general: The purpose of a counterscreen is to sort out artefacts and off-target activity.)
In the case of `COc1ccccc1NC(=O)COc1ccc(C(=O)OCC(=O)N(C(C)C)C(C)C)cc1OC`, the inhibition is -2.75% (inactive).

`CC(C)n1c(-c2cccs2)nc2ccccc21`: the inhibition is 68.4% (active).

With `COc1ccc(-c2cn3ccc(C)cc3n2)cc1`, the inhibition was -5% (inactive).

For the molecule `CCCC1OC23CCCCC2C(C#N)(C#N)C1(C#N)C(=N)O3` (stereo unspecified), the inhibition is -5.15% (inactive).

Take `CCOC(=O)CSc1nc2c(c(=O)n(Cc3ccccc3Cl)c(=O)n2C)n1C`: the inhibition was 28.5% (active).

Turning to `COC(=O)c1c(-c2ccsc2)oc2ccc(-c3cc(OC)c(OC)c(OC)c3)cc12`, the inhibition is -4.81% (inactive).

As to `COc1ccc2[nH]c3c(=O)n(Cc4ccco4)cnc3c2c1`, the inhibition was -2.61% (inactive).

With `O=C(NCc1ccccc1)c1onc(CSc2nc3ccccc3[nH]2)c1C(=O)NCc1ccccc1`, the inhibition was 55.8% (active).

With `COc1cc(OC)cc(C(=O)Nc2ccc(-c3nc4ccccc4o3)c(O)c2)c1`, the inhibition was 135% (active).

As for `CCc1c(C)nc2cc(-c3cccs3)[nH]n2c1=O`, the inhibition was 19.6% (active).

On to `CCC(=O)Nc1ccc2nn(-c3ccc(F)cc3)nc2c1`, for which the inhibition was 70% (active).

With `COCCNc1nc(-n2nc(C)cc2C)nc2sc3c(c12)CCCC3`, the inhibition is 97.7% (active).

As for `COC(=O)c1cc(-c2cccs2)nc2ccccc12`, the inhibition is 96.2% (active).

Take `Cc1nn(C)c(Oc2ccccc2)c1CCNS(=O)(=O)c1ccc(F)cc1`: the inhibition is 124% (active).

For `C#Cc1cc(N2CCN(C(=O)c3ccoc3)CC2)n2nc(-c3cccc(Cl)c3)cc2n1`, the inhibition is 73.9% (active).

Regarding `CC(C)(C)NC(=O)COc1ccc(CNc2ccc3[nH]c(=O)[nH]c3c2)cc1`, the inhibition is 2.64% (inactive).

Turning to `CC(C)n1ncc2c(C(=O)NCc3ccccc3CN(C)C)cc(C3CC3)nc21`, the inhibition is 108% (active).

For the molecule `Cc1cc(=O)oc2c3c(cc(OCC(=O)NCC(O)c4ccccc4)c12)OC(C)(C)CC3` (stereo unspecified), the inhibition is 46.9% (active).

For the molecule `COc1nc(N=C(N)N)nc2c(C)cccc12`, the inhibition was 83.6% (active).

Consider `COc1ccc2sc(-c3ccc(N(C)C)cc3)c(-c3ccc4cc[nH]c4c3)c2c1`, for which the inhibition was 55.2% (active).

As for `COCCCn1c(C(=O)NC2CCCCC2)cc2c(=O)n3cccc(C)c3nc21`, the inhibition is 53.1% (active).

Consider `Cc1cnc(C(=O)OCC(=O)N2CCc3ccccc32)cn1`, for which the inhibition is 99.3% (active).

For `CC(=O)c1sc2nc(SCC(=O)N3CCCCC3)[nH]c(=O)c2c1C`, the inhibition was 55.4% (active).

Regarding `CCOc1c2ccc(C(=O)NCc3ccc4c(c3)OCO4)cc2nn1C`, the inhibition is 68.1% (active).

Regarding `CC(C)(C)Nc1c(-c2cccs2)nc2ccccn12`, the inhibition was 114% (active).

In the case of `CC(=O)N1C(=O)/C(=C2\SC(=S)N(NC(=O)c3ccc(O)cc3)C2=O)c2ccccc21`, the inhibition was -2.52% (inactive).

Turning to `O=C1NC(c2cccc(Cl)c2)Nc2ccccc21` (stereo unspecified), the inhibition is 84.8% (active).

Regarding `c1ccc(Cc2c(-c3ccco3)nc3c4ccccc4ccn23)cc1`, the inhibition was 95.6% (active).

As to `Cc1ccc(S(=O)(=O)N2C[C@@H](C)[C@]3(C2)[C@H](O)[C@H](OC(=O)NCc2ccccc2)C[C@H]2C(=O)N(c4ccccc4)C(=O)[C@H]23)cc1`, the inhibition was -1.04% (inactive).

On to `CCOC(=O)Cc1c(C)nc2c(C#N)c(C)nn2c1C`, for which the inhibition was 39.1% (active).

Consider `CCOC(=O)c1c(-c2ccccc2)oc2ccc(OC(=O)N(C)C)cc12`, for which the inhibition was 164% (active).

Consider `O=C(c1cc(-c2ccc(Cl)s2)nc2ccccc12)N1CCOCC1`, for which the inhibition was 83% (active).

As to `COc1cccc(NC(=O)CN(C)CC(=O)Nc2ccc3c(c2)CCC3)c1`, the inhibition is 73.6% (active).

With `Cc1cc(=O)n2[nH]c(-c3cccc(Cl)c3)cc2n1`, the inhibition was 82.4% (active).

`CC[C@@H](C)[C@H](NC(=O)CCc1c(C)c2cc3c4c(oc3c(C)c2oc1=O)CCCC4)C(=O)O`: the inhibition is 83% (active).

Turning to `C=CCc1c(C)nc2cc(-c3ccccc3)[nH]n2c1=O`, the inhibition is 49.2% (active).

`CNc1nc(-c2ccccc2)cc(-c2ccccc2)n1`: the inhibition was 73.9% (active).

Regarding `CS(=O)(=O)Nc1ccc(C2=NN(S(C)(=O)=O)C(c3cccs3)C2)cc1` (stereo unspecified), the inhibition was -3.93% (inactive).

In the case of `O=C(O)c1cccnc1Sc1ncnc2sc3c(c12)CCC3`, the inhibition was 47.7% (active).

Turning to `CCCCNc1c(-c2cccc(Sc3ccc(OC)cc3)c2)nc2ccccn12`, the inhibition is 32.5% (active).

As for `COCc1cc(=O)n2[nH]c(C)c(-c3ccccc3)c2n1`, the inhibition was 39.7% (active).

As for `Cc1ccc(C2Nc3cccc4cccc(c34)N2)cc1`, the inhibition is 137% (active).

Take `O=C(Nc1ccc2nccnc2c1)c1ccco1`: the inhibition is 515% [above what the read-out allows, likely interference] (active).

With `COc1ccc(-c2cc(C(=O)N(C)Cc3ccccc3)c3ccccc3n2)cc1`, the inhibition was -2.5% (inactive).

As to `COc1ccc(-n2cc(CN(C)Cc3n[nH]c(=O)[nH]3)c(-c3cccc(F)c3)n2)cc1`, the inhibition is 37.4% (active).

In the case of `CCOc1ccc2nc(Nc3nc4ccc(NC(C)=O)cc4s3)sc2c1`, the inhibition is 13.8% (active).

Turning to `O=C(Nc1ncc2c(n1)-c1ccccc1OC2)c1ccc(Cl)cc1`, the inhibition was 82.3% (active).

Turning to `COCC(C)OC(=O)c1c(N)n(CCCN2CCOCC2)c2nc3ccccc3nc12` (stereo unspecified), the inhibition was -2.55% (inactive).

Take `C=CCNC(=O)c1ccc2c3n(nc2c1)-c1ccc(C)cc1CO3`: the inhibition is 160% (active).

`NC(=O)C1CCN(C(=O)COc2ccc3c4c(c(=O)oc3c2)CCC4)CC1`: the inhibition was -5.33% (inactive).

As for `Cc1noc(C)c1COc1ccc2ccc(=O)oc2c1`, the inhibition is 42.7% (active).

Take `COc1cccc2sc3cc(NCC[C@@H]4CCCN4C)ccc3c(=O)c12`: the inhibition is 69.2% (active).

Turning to `Cc1cc(S(=O)(=O)c2cc3ccc(O)c(C)c3oc2=O)ccc1F`, the inhibition was 40.8% (active).

Consider `Cc1cc(C)nc(SCc2cn3c(C)cc(C)nc3n2)n1`, for which the inhibition was 69.3% (active).

Regarding `CC1(C)Cc2c(C#N)c(SCc3nc4ccccc4[nH]3)nc(N3CCOCC3)c2CO1`, the inhibition was -4.7% (inactive).

Regarding `CC(C)C1Nc2c(C(=O)O)cccc2C(Nc2ccccc2C(=O)O)C1(C)C` (stereo unspecified), the inhibition is 87.3% (active).

In the case of `Cc1nc(COc2cc3oc(=O)cc(C)c3cc2Cl)cs1`, the inhibition is 171% (active).

Consider `CC(C)c1nc(N2CCOCC2)c(C#N)c2c1COC(C)(C)C2`, for which the inhibition was 32.5% (active).

In the case of `Cc1cc(C)c2c(n1)nn1c(-n3ccnc3)cc(C)nc21`, the inhibition is -4.63% (inactive).

On to `CCc1cc(=O)oc2cc(C)cc(OCC(=O)N3CCC[C@@H]3C(=O)O)c12`, for which the inhibition was 54.6% (active).

With `CN(C)S(=O)(=O)c1ccc(N/C=C(\[N+](=O)[O-])S(=O)(=O)c2ccccc2)cc1`, the inhibition is -5.04% (inactive).

In general, inhibition refers to the change of the read-out against control, counted positive when it falls.
